In the OligoGym collection:

target: ERCC8; assay: pooled miR-30 sensor sort-seq; sequence = guide strand; details: shRNA
Also: reference of the scale not given here.

Question: Which sensor-assay potency score (higher = more potent) does the source give for TTTGACTGAAATACACAGCAGT here?
Answer: 0.0965

Question: With TATTTCTTGTCTGTGACCCTGT as the sequence, how does the sensor-assay potency score (higher = more potent) read?
Answer: 1.1

Question: How did the sensor-assay potency score (higher = more potent) turn out when TTGTTGTAGTCTCATCATCATC was run?
Answer: -1.65

Question: With TTGACTAAATAAACTATACAGA as the sequence, how does the sensor-assay potency score (higher = more potent) read?
Answer: -1.03

Question: How did the sensor-assay potency score (higher = more potent) turn out when TTGTAATGTATTTGTATCCCAT was run?
Answer: -0.441

Question: For TTGAAAAAAACACAGTCTCATT, which sensor-assay potency score (higher = more potent) is on record?
Answer: -1.3

Question: TAATCAAACATCCTGATGCTCT was tested. Which sensor-assay potency score (higher = more potent) did it give?
Answer: -0.532

Question: TTGACTGAAATACACAGCAGTC was tested. Which sensor-assay potency score (higher = more potent) did it give?
Answer: -0.992

Question: For TTGTAGTCTCATCATCATCAGG, which sensor-assay potency score (higher = more potent) is on record?
Answer: -1.16

Question: Which sensor-assay potency score (higher = more potent) does the source give for TATAGTTCATAAAATCTGCTGA here?
Answer: 0.347

Question: TTTAATTGTGATTTTGTTGTAG was tested. Which sensor-assay potency score (higher = more potent) did it give?
Answer: 0.555

Question: Which sensor-assay potency score (higher = more potent) does the source give for TTTCTTGTCTGTGACCCTGTAG here?
Answer: -0.264
